Activity calls are given as the source filed them. How the source made its calls: active means hit-call score of the fitted dose curve at least 0.9, where 1 is the maximum; inactive means score below 0.9.
Key:
[1] = target: Bile acid receptor (Homo sapiens) (UniProt Q96RI1); assay: ATG_IR1_CIS: Attagene CIS-FACTORIAL HepG2 Assay for human Nuclear Receptor Subfamily 1 Group H Member 4 (NR1H4), IR1 submotif (AID 2282946); details: IR1 reporter transcription, actives raise or lower the signal
Summary of the method: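 Readout: reporter transcript levels by RT-PCR with fluorescent capillary electrophoresis, from HepG2 cells transiently transfected with multiplexed cis-regulated reporters and dosed 24 h. Gain- or loss-of-signal fitted versus DMSO negative control.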

[2] = ATG_GRE_CIS: Attagene CIS-FACTORIAL HepG2 Assay for human Glucocorticoid Response Elements (GRE) (AID 2282947); details: HepG2 GRE cis-reporter, Attagene multiplex mRNA; actives raise or lower the signal
Summary of the method: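 Cells (HepG2) bearing transfected cis-promoter reporter transcription units were treated with chemical for 24 hours. Reporter mRNA was measured via RT-PCR with capillary electrophoresis, and activity was fitted in both directions relative to DMSO.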

[3] = ATG_ISRE_CIS: Attagene CIS-FACTORIAL HepG2 Assay for human Interferon Regulatory Factor 1 (IRF1) binding to an Interferon-Stimulated Response Element (ISRE) (AID 2282948); details: HepG2 ISRE cis-reporter (Attagene), mRNA transcription readout; actives raise or lower the signal
Summary of the method: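 Multiplexed mRNA reporter readout in human liver HepG2 cells: cis-element-driven reporters transfected, compound added for 24 h, transcripts amplified, fluorescently labelled and sized by capillary electrophoresis; curve fitting bidirectional against DMSO.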

[4] = ATG_M_32_CIS: Attagene CIS-FACTORIAL HepG2 Assay for M32 Transcription Factor (Internal Marker) (AID 2282949); details: HepG2 Attagene cis-factorial M32 reporter, mRNA; actives raise or lower the signal;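 further: background control marker of the multiplexed CIS panel rather than a real target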
Summary of the method: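 HepG2 human liver cells transiently transfected with cis-promoter-driven multiple reporter transcription units, dosed 24 h. Reporter mRNA quantified by RT-PCR, FAM-labelled primer extension, HpaI digest and capillary electrophoresis; bidirectional fit versus DMSO baseline.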

[5] = ATG_M_06_CIS: Attagene CIS-FACTORIAL HepG2 Assay for M06 Transcription Factor (Internal Marker) (AID 2282950); details: HepG2 Attagene CIS-FACTORIAL M06 internal marker reporter; actives raise or lower the signal
Summary of the method: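 Internal background marker within multiplexed cis-reporter HepG2 system. Cells transiently transfected, dosed 24 h; reporter mRNA measured by RT-PCR, HpaI digestion and capillary electrophoresis. Bidirectional fit relative to DMSO.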

[6] = target: Hypoxia-inducible factor 1-alpha (Homo sapiens) (UniProt Q16665); assay: ATG_HIF1a_CIS: Attagene CIS-FACTORIAL HepG2 Assay for human Hypoxia Inducible Factor 1 (HIF1A) (AID 2282951); details: HepG2 Attagene cis-factorial HIF1a reporter transcription; actives raise or lower the signal
Summary of the method: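 HepG2 cells transiently transfected with multiplexed cis-promoter reporter units; reporter mRNA read 24 h after dosing by RT-PCR, 6-FAM primer-extension labelling, HpaI digestion and capillary electrophoresis. Bidirectional fit versus DMSO baseline.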

[7] = target: Hepatocyte nuclear factor 6 (Homo sapiens) (UniProt Q9UBC0); assay: ATG_HNF6_CIS: Attagene CIS-FACTORIAL HepG2 Assay for human Hepatocyte Nuclear Factor 6 (HNF6) (AID 2282952); details: HepG2 Attagene cis-factorial HNF6 reporter transcription; actives raise or lower the signal
Summary of the method: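 First, HepG2 cells were transfected with the multiplexed cis reporter library and dosed with chemical for 24 h. Next, RNA was reverse-transcribed, PCR-amplified and fluorescently labelled. Finally, HpaI-digested fragments were read by capillary electrophoresis.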

[8] = target: Heat shock factor protein 1 (Homo sapiens) (UniProt Q00613); assay: ATG_HSE_CIS: Attagene CIS-FACTORIAL HepG2 Assay for human Heat Shock Transcription Factor 1 (HSE) (AID 2282953); details: HepG2 HSE cis-reporter, Attagene RNA transcription; actives raise or lower the signal
Summary of the method: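 HepG2 cells transfected with cis-promoter reporter units sensing endogenous transcription factor activity; reporter mRNA quantified 24 h post-dose by RT-PCR and capillary electrophoresis of 6-FAM-labelled products. Bidirectional fitting against DMSO.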

[9] = target: Paired box protein Pax-6 (Homo sapiens) (UniProt P26367); assay: ATG_Pax6_CIS: Attagene CIS-FACTORIAL HepG2 Assay for human Paired Box 6 (PAX6) (AID 2282956); details: HepG2 CIS-FACTORIAL PAX6 reporter transcription, RNA readout; actives raise or lower the signal
Summary of the method: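 Fluorescent RT-PCR products separated by capillary electrophoresis report PAX6-linked promoter mRNA in HepG2 cells 24 h post-dose. Curves fitted bidirectionally, DMSO as negative control.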

[10] = ATG_PXRE_CIS: Attagene CIS-FACTORIAL HepG2 Assay for human Pregnane X Receptor Element (PXRE) (AID 2282957); details: HepG2 Attagene CIS-FACTORIAL PXRE reporter, mRNA; actives raise or lower the signal
Summary of the method: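 After a 24 h chemical incubation, total RNA from transfected HepG2 cells was reverse-transcribed and reporter cDNA amplified, FAM-labeled, HpaI-digested and sized by capillary electrophoresis. DMSO served as baseline for bidirectional curve fitting.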

[11] = ATG_Sox_CIS: Attagene CIS-FACTORIAL HepG2 Assay for human SRY-box transcription factor (SOX) (AID 2282960); details: HepG2 Attagene cis-factorial SOX reporter, mRNA; actives raise or lower the signal
Summary of the method: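 HepG2 cells transiently transfected with cis-element-driven multiple reporter transcription units, dosed 24 h; reporter mRNA measured by RT-PCR, FAM labelling, HpaI digestion and capillary electrophoresis. Bidirectional fit versus DMSO baseline.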

[12] = target: Transcription factor Sp1 (Homo sapiens) (UniProt P08047); assay: ATG_Sp1_CIS: Attagene CIS-FACTORIAL HepG2 Assay for human Specificity Protein 1 (Sp1) (AID 2282961); details: HepG2 Sp1 cis-reporter transcription, actives raise or lower the signal
Summary of the method: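 HepG2 cells transiently transfected with multiple reporter transcription units driven by cis-regulatory elements; Sp1-responsive reporter mRNA measured 24 h after dosing by RT-PCR and capillary electrophoresis fluorescence, fitted bidirectionally against DMSO baseline.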

[13] = ATG_SREBP_CIS: Attagene CIS-FACTORIAL HepG2 Assay for human Sterol Regulatory Element Binding (SREBP) (AID 2282962); details: HepG2 Attagene cis-factorial SREBP reporter, mRNA; actives raise or lower the signal
Summary of the method: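 Endogenous factor activity is measured in HepG2 through multiplexed reporter units under cis-element control. Following a 24 h incubation, reporter transcripts are reverse-transcribed, PCR-amplified and sized by capillary electrophoresis; activity is fitted in both directions relative to DMSO.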

[14] = target: Signal transducer and activator of transcription 3 (Homo sapiens) (UniProt P40763); assay: ATG_STAT3_CIS: Attagene CIS-FACTORIAL HepG2 Assay for human Signal Transducer and Activator of Transcription 3 (STAT3) (AID 2282963); details: HepG2, Attagene cis-factorial STAT3 reporter transcription; actives raise or lower the signal
Summary of the method: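 HepG2, MRTU-transfected, 24 h dosing. RNA → RT → PCR → FAM label → HpaI → CE. Bidirectional fit vs DMSO.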

[15] = ATG_TCF_b_cat_CIS: Attagene CIS-FACTORIAL HepG2 Assay for human T-Cell-Factor with beta-catenin (TCF/b-cat) (AID 2282965); details: HepG2 TCF/beta-catenin cis-reporter transcription, actives raise or lower the signal
Summary of the method: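 In this cis-format system, transfected HepG2 cells report endogenous transcription factor activity. Readout after 24 h exposure is reporter transcript abundance from RT-PCR and capillary electrophoresis, analysed for gain or loss of signal versus DMSO.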

[16] = ATG_MRE_CIS: Attagene CIS-FACTORIAL HepG2 Assay for human Metal Responsive Element (MRE) (AID 2282954); details: HepG2 MRE cis-reporter transcription, Attagene multiplex; actives raise or lower the signal
Summary of the method: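 Cells were transfected with cis-promoter reporter transcription units, then dosed for 24 h. RNA was reverse-transcribed, amplified, fluorescently labelled and resolved by capillary electrophoresis, and activity was fitted in both directions relative to DMSO.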

[17] = ATG_PBREM_CIS: Attagene CIS-FACTORIAL HepG2 Assay for human Phenobarbital-responsive Enhancer Module (PBREM) (AID 2282955); details: HepG2 PBREM cis-reporter, Attagene multiplexed transcription; actives raise or lower the signal
Summary of the method: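 HepG2 cells transiently transfected with multiple cis-regulated reporter transcription units; endogenous factor activity at the PBREM element measured as reporter mRNA 24 h after dosing, via RT-PCR and capillary electrophoresis of fluorescent fragments; bidirectional fitting versus DMSO.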

[18] = ATG_PPRE_CIS: Attagene CIS-FACTORIAL HepG2 Assay for human Peroxisome Proliferator-activated Response Element (PPRE) (AID 2282958); details: HepG2 PPRE cis-element reporter, Attagene transcription factor profiling; actives raise or lower the signal
Summary of the method: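 HepG2 cells transiently transfected with multiplexed cis-element reporter units measure endogenous transcription factor activity. After 24 h compound exposure, reporter mRNA is quantified by RT-PCR, 6-FAM labeling, HpaI digestion and capillary electrophoresis; bidirectional fits are made against DMSO baseline.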

[19] = ATG_RORE_CIS: Attagene CIS-FACTORIAL HepG2 Assay for human RAR-related Orphan Receptor Element (RORE) (AID 2282959); details: HepG2 Attagene cis-factorial RORE reporter, mRNA; actives raise or lower the signal
Summary of the method: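 HepG2 cells transiently transfected with multiple cis-element reporter transcription units, exposed to chemical for 24 h. Reporter mRNA quantified by RT-PCR, 6-FAM primer-extension labeling, HpaI digestion and capillary electrophoresis; bidirectional fit versus DMSO baseline.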

[20] = ATG_TA_CIS: Attagene CIS-FACTORIAL HepG2 Assay for human TA Basal Promoter (AID 2282964); details: HepG2 Attagene CIS-factorial TA basal promoter reporter; actives raise or lower the signal
Summary of the method: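 HepG2 cells transiently transfected with multiple reporter units under cis promoter elements, reporting endogenous transcription factor activity; this endpoint tracks the TA basal promoter as background control. Reporter mRNA after 24 h dosing measured by RT-PCR/capillary electrophoresis; bidirectional fits versus DMSO.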

Measured: AC50

Hepatocyte nuclear factor 6 (Homo sapiens), sequence (Q9UBC0 whole entry, looked up, the tested form may be a part): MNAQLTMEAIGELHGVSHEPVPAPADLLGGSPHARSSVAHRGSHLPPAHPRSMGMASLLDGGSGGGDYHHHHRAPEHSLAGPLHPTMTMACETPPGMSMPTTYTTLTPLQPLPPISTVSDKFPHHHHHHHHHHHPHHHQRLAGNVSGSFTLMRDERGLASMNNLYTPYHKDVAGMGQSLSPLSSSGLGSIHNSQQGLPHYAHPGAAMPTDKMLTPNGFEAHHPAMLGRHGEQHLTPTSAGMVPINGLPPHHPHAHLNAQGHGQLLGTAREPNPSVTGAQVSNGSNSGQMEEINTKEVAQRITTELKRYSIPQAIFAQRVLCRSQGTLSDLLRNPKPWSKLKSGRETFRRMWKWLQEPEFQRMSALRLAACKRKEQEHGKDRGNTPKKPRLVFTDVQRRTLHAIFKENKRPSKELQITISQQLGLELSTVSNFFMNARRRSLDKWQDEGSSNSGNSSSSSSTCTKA
Heat shock factor protein 1 (Homo sapiens), sequence (Q00613 whole entry, looked up): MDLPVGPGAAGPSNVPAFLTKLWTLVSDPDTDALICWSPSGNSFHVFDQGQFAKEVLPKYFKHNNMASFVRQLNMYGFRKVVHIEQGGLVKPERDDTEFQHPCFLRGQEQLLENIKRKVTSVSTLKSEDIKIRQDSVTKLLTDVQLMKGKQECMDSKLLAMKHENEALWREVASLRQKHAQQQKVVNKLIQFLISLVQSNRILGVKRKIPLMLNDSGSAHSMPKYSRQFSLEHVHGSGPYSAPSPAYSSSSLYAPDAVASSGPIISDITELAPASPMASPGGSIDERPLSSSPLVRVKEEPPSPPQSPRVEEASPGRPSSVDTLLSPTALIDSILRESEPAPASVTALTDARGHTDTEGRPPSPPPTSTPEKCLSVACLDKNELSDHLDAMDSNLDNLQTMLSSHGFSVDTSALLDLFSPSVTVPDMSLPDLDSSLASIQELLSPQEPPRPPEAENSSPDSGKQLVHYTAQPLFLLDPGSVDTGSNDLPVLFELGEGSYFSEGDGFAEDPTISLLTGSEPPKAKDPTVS
Bile acid receptor (Homo sapiens), sequence (Q96RI1 whole entry, looked up): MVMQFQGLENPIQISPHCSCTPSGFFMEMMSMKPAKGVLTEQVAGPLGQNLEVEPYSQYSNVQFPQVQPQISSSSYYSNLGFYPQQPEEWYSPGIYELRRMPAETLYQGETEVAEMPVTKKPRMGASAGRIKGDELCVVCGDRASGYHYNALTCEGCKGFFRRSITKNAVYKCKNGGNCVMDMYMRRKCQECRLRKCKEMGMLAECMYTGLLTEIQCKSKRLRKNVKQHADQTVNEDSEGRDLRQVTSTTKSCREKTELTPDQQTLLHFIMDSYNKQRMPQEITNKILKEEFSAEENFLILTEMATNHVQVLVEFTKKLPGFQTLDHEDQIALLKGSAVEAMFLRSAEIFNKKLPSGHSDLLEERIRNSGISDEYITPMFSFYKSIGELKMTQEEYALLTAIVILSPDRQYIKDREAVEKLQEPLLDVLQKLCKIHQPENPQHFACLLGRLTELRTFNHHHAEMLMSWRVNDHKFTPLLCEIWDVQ
Signal transducer and activator of transcription 3 (Homo sapiens), sequence (P40763 whole entry, looked up): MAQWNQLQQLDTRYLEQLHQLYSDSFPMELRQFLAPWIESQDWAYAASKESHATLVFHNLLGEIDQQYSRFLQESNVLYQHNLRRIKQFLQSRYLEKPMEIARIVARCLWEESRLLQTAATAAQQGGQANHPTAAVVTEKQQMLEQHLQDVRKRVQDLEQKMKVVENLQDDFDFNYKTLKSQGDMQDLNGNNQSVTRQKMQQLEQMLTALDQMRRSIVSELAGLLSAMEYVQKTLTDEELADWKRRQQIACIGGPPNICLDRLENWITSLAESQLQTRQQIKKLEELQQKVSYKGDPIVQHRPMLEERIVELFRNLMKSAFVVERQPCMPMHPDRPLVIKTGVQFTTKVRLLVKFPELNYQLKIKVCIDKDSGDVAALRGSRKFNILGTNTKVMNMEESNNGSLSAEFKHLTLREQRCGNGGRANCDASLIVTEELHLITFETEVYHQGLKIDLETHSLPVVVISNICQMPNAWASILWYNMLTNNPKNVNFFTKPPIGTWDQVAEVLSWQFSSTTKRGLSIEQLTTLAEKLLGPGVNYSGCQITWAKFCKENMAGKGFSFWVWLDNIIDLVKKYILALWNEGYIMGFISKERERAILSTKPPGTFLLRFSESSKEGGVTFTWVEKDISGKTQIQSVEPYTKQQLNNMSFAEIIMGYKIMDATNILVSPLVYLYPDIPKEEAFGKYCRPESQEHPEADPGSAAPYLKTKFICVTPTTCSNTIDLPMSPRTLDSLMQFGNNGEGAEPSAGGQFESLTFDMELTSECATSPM
Hypoxia-inducible factor 1-alpha (Homo sapiens), sequence (Q16665 whole entry, looked up): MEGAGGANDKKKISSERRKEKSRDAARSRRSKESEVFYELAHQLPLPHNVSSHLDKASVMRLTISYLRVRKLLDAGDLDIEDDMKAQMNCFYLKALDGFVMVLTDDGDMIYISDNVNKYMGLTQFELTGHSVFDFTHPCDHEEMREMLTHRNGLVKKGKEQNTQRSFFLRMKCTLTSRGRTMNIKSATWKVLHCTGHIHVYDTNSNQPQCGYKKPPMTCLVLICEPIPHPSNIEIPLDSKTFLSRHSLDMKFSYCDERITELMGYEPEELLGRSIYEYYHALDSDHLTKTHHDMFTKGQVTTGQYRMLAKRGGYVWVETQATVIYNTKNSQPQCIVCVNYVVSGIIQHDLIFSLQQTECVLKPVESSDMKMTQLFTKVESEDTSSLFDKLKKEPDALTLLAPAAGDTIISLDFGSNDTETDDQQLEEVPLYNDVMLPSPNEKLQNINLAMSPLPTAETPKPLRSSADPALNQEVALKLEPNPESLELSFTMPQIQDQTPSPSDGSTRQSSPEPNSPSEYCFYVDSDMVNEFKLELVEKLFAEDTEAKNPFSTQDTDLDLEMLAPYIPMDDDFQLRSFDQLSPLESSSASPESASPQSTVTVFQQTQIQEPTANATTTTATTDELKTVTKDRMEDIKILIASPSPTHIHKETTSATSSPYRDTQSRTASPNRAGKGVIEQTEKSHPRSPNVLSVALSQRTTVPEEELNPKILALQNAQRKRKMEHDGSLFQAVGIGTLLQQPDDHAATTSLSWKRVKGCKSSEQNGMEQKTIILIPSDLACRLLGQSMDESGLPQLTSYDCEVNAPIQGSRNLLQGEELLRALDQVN
Paired box protein Pax-6 (Homo sapiens), sequence (P26367 whole entry, looked up): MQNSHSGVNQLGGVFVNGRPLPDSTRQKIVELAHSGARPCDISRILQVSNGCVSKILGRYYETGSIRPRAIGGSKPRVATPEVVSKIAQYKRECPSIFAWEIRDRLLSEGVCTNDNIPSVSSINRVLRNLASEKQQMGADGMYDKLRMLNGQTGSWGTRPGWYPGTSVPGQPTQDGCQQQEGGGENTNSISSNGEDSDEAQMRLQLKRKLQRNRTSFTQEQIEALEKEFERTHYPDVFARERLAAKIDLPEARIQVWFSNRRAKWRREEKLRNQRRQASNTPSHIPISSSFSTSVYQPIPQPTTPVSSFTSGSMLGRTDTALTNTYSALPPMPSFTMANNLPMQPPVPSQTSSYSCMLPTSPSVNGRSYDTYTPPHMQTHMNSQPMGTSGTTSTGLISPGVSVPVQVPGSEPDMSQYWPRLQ
Transcription factor Sp1 (Homo sapiens), sequence (P08047 whole entry, looked up): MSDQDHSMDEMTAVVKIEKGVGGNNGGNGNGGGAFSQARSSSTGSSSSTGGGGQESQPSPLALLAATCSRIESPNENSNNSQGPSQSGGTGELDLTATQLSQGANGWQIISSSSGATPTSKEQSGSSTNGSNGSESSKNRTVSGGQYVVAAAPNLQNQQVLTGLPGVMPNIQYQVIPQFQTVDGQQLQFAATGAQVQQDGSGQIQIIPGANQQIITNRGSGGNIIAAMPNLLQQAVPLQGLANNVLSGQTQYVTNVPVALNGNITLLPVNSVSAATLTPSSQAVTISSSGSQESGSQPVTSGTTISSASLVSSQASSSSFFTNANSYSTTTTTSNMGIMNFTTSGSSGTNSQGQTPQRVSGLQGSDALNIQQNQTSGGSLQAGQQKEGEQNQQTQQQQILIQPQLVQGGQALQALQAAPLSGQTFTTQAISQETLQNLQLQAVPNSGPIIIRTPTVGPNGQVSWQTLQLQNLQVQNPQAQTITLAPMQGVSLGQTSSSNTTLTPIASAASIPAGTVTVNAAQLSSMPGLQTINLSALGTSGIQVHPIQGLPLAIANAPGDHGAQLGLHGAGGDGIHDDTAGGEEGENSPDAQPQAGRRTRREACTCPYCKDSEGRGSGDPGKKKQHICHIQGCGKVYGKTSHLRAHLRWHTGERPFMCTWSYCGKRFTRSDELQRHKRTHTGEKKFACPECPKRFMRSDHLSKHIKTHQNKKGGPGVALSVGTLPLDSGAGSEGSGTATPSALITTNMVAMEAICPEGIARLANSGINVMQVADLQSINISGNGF

CCC(C(=O)NC(N)=O)c1ccccc1 (configuration not stated)
not listed: [16] | [17] | [18] | [19] | [20]
inactive: all other assays above

N#Cc1nc(Cl)c(Cl)c(Cl)c1Cl
inactive: [2] | [4] | [5] | [17] | [18] | [19] | [12] | [14] | [20]
active: [1] 4.18 µM | [3] 2.79 µM | [6] 3.71 µM | [7] 5.48 µM | [8] 5.66 µM | [16] 2.63 µM | [9] 5.32 µM | [10] 5.5 µM | [11] 5.26 µM | [13] 5.74 µM

N#Cc1ccccc1
inactive: all assays above

CCC(=O)/C=C/C1C(C)=CCCC1(C)C (configuration not stated)
active: [10] 4.76 µM
not listed: [17] | [18]
inactive: all other assays above
